B2AR arrestin: agonists driving beta-arrestin recruitment to human beta2-adrenergic receptor | P07550 | beta-arrestin recruitment to beta2AR, cell-based reporter | Potency, µM (highest dose often 46.1 µM), inactives show top-dose activation, hits mostly activators | actives 0.02% (n = 330,000) | AID 492947;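 also: 0% = DMSO controls and full agonism = EC100 isoproterenol or metaproterenol; nearly all actives have a fitted effect of over 65% in size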
Target sequence (P07550 whole entry, looked up): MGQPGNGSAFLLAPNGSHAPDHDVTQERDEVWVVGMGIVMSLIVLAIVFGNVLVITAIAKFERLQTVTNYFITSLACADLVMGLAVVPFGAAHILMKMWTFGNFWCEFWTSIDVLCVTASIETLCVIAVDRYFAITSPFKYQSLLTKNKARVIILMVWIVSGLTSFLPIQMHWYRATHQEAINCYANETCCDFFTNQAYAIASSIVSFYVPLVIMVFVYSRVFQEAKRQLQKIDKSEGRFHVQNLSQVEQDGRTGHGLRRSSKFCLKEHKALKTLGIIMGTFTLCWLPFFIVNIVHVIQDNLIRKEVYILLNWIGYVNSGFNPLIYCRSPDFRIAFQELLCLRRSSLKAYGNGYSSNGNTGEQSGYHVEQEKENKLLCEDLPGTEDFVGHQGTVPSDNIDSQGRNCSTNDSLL
GLS inh: blocks human kidney-isoform glutaminase activity; O94925; GLS enzymatic activity, qHTS titration; Potency, µM (top dose mostly 45.5 µM), for the others: at the highest dose activity change, negative = inhibition, usual class: inhibitors; actives 0.21% (n = 410,000); AID 624170
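hKGA in 45 mM KH2PO4 (pH 8.2), 0.02% Tween-20 with compound, then 1mM L-Glutamine (stock as added) plus glutamate oxidase/HRP/Amplex red coupling mix. Fluorescence read initially and after 30 min at RT; signal change reflects glutamate formation.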
Apoferritin bind: binds horse apoferritin like a general anesthetic; actives 0.074% (n = 350,000); apoferritin/1-aminoanthracene competitive binding, fluorescence; Potency, µM (series often up to 77.5 µM), for inactives: at the top dose activity change, negative = displacement, usual class: inhibitors; P02791; also: nearly all actives have a fitted effect of over 20% in size
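Read-out: endpoint 1-AMA fluorescence, excitation 380 nm and emission 535 nm, after compounds sit 10 min at room temperature with 10 uM horse-spleen apoferritin in 50% saturated 1-AMA/PBS. Values come from four-parameter Hill fits.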
BCR signal inh: blocks chronic active B-cell receptor signaling; Potency, µM (highest dose often 46.1 µM), without a hit: top-dose activity change, negative = inhibition, actives largely listed as inhibitors; actives 0.05% (n = 340,000); ABC-DLBCL IkBa-CBG/CBR reporter, luminescence ratio, 4 h; AID 493014; active = well fitted inhibition curve with a large enough effect in the signal ratio, with a control signal flat, not every such curve was filed as active; inconclusive = small, poorly fitted or top-dose-only effect, or effect the other way, or a change in a side signal; the % refers to the signal ratio;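 also: plate controls were basal doxycycline-induced cells for no effect and cells given 10 µM MG132 for full effect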
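Doxycycline induced both beetle luciferases in TMD8 lymphoma cells; IKK-driven degradation limits the IkappaBalpha-fused green signal, while red luminescence normalises for cell number and nonspecific effects. Compounds tested up to 46 uM, 4 hrs.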
MBNL1-CUG inh: blocks human MBNL1 binding to CUG repeat RNA. Q9NR56. actives 0.036% (n = 280,000). Potency, µM (titrated, usually from 57.5 µM), without a hit: at the top dose activity change, negative = inhibition, most hits filed as inhibitors. TR-FRET MBNL1-His/biotin-(CUG)12 binding, 665/545 ratio; active = well fitted inhibition curve with a large enough effect in the signal ratio, with a control signal flat, not every such curve was filed as active; inconclusive = small, poorly fitted or top-dose-only effect, or effect the other way, or a change in a side signal; inactive = no such curve, though single readings can be large or run the other way; the % refers to the signal ratio
Target sequence (Q9NR56 whole entry, looked up): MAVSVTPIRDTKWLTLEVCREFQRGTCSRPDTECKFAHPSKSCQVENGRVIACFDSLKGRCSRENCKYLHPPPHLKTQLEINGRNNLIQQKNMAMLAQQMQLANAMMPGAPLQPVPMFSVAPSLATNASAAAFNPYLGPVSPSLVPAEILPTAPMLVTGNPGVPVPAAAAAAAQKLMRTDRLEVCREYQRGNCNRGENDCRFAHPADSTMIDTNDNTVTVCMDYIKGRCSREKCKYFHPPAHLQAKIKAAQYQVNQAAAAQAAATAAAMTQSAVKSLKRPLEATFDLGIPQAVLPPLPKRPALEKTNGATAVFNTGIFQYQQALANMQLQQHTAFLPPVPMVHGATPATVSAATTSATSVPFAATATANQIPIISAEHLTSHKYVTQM
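Compounds (final 92 nM to 58 uM) are added to His-tagged MBNL1 and biotin-(CUG)12, then terbium anti-His antibody and streptavidin-XL665 (5 nM final). After 60 min at room temperature, the 665/545 nm ratio is read.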
* = called active by the depositor; ? = inconclusive; nt = not tested or not shown; ! = repeats disagree. This is a sample that favours compounds with a hit; in the whole collection about 0.35% have one here. Unless noted, calls follow the shape of the dose curve; as a rule, active = well fitted curve in the direction sought with a large enough effect; inconclusive = small, poorly fitted or top-dose-only effect, or another doubt; inactive = no such curve, though single readings can be large; an effect the other way counts as inactive or inconclusive. Unless noted, % is scaled to controls: 0 for no effect and ±100 for the full control effect; potency is read from the fitted curve at half-maximal effect.

SMILES	B2AR arrestin	GLS inh	Apoferritin bind	BCR signal inh	MBNL1-CUG inh
Cn1nnnc1SCCNCc1ccc(OCc2ccc(Cl)cc2)cc1	nt	4.5%	28.2µM*	nt	nt
O=C(CNC(=O)c1ccc2c(c1)OCO2)N/N=C(Br)/C=C/c1ccccc1	?	-13.1%	7.08µM*	?	nt
NC(=S)n1[nH]c(-c2ccc([N+](=O)[O-])cc2)c(N=Nc2ccc(Cl)cc2)c1=O	15.8µM*	-11.2%	-12.9%	10µM*	0.6%
O.O=C([O-])CC([S-])C(=O)[O-].[Au+].[Na+].[Na+] (stereo unspecified)	nt	2.0%	nt	nt	nt
CC/C(=N\NC(=O)CSCc1ccc(Cl)cc1)c1ccc2c(c1)OCCO2	-0.9%	6.2%	17.8µM*	-1.4%	-1.3%
Cc1nc2c(C(=O)NCc3ccccc3)cnn2c(C)c1Cc1ccc(F)cc1	nt	12.6µM*	-14.7%	8.7%	nt
COc1cccc(-c2ccc(=O)n(CC(=O)Nc3cc4c(cc3NC(C)=O)OCCO4)n2)c1	-0.2%	-0.8%	-18.7%	0.3%	15.4%
COc1ccc(-c2cc(C(F)(F)F)nc(SCC(=O)NCC(C)C)n2)cc1OC	nt	-15.4%	-7.2%	nt	nt
CO/N=C(/C(=O)NC1C(=O)N2C(C(=O)O)=C(CSc3nc(=O)c(O)nn3C)CSC12)c1csc(N)n1 (stereo unspecified)	nt	28.2µM*	4.3%	nt	nt
COc1ccc(CN2CSC(=S)N(Cc3ccc(OC)cc3)C2)cc1	3.5%	5.3%	4.1%	15.8µM*	-8.9%
COc1ccc(S(=O)(=O)/N=C2\C=C(Nc3ccc(O)cc3)C(=O)c3ccccc32)cc1	-0.3%	8.91µM*	-11.5%	?	?
Cc1ccc(CNC(=O)c2ccc3c(c2)NC(=O)C(CS(=O)(=O)Cc2ccc(F)cc2)N3)cc1 (stereo unspecified)	nt	12.6µM*	-5.0%	nt	nt
COc1ccc(C2=Nn3c(nnc3-c3ccccc3)SC2)cc1OC	0.2%	-6.0%	-8.7%	?	6.8%
CCOc1ccc(C2=Nn3c(nnc3-c3ccc(OC)cc3)SC2)cc1	-0.4%	2.7%	-7.5%	12.6µM*	-6.9%
NC(C(=O)O)c1ccc(P(=O)(O)O)cc1 (stereo unspecified)	nt	nt	-3.6%	nt	nt
N#Cc1c2ccc(O)cc2n2ccccc12	0.0%	11.2µM*	237.1%	?	nt
Cc1ccc2c(c1)C(c1ccc(F)cc1)N(C(=O)c1ccc(S(=O)(=O)N3CCCCC3)cc1)CC(=O)N2 (stereo unspecified)	nt	0.0%	-18.9%	nt	nt
O=S(=O)(NCCC1=CCCCC1)c1cccc2nsnc12	-0.6%	7.4%	8.91µM*	28.1%	?
O=C(Nc1cccc(Cl)c1)OCc1cnc(Cl)s1	0.3%	5.3%	10µM*	?	-2.1%
Oc1ccccc1/C=N/Nc1nccnc1Cl	0.1%	0.4%	-13.0%	?	17.1%
CCc1nc2ccc(C(=O)N3CCN(c4cccc(OC)c4)CC3)cc2nc1CC	-1.2%	8.7%	?	-1.4%	5.8%
O=C(Nc1cnn(Cc2ccccc2)c1)NC12CC3CC(CC(C3)C1)C2	-1.0%	7.8%	15.8µM*	-11.7%	-2.8%
Cc1cc(NC(=O)CSc2cn(CCNC(=O)c3ccccc3)c3ccccc23)no1	-0.1%	8.91µM*	-15.7%	?	1.6%
O=C(O)c1ccc(N/N=C/c2ccc(-c3ccccc3)cc2)cc1	-0.2%	10.0%	-1.2%	?	?
CC1CCCN(S(=O)(=O)c2ccc(NC(=O)c3cccc(-n4cnnn4)c3)cc2)C1 (stereo unspecified)	0.0%	-11.4%	14.1µM*	7.4%	3.7%
SMILES	B2AR arrestin	GLS inh	Apoferritin bind	BCR signal inh	MBNL1-CUG inh
O=c1c(O)c(-c2ccccc2)oc2cc(O)cc(O)c12	0.0%	65.1%	nt	?	nt
CCc1cccc(NC(=O)CCCCCC2NC(=O)NC2C)c1 (stereo unspecified)	-0.1%	0.0%	-11.0%	6.1%	0.1µM*
Cc1cc(C)cc(C(=O)N2CCCCCC2)c1	0.1%	-0.5%	12.6µM*	?	-9.6%
Cc1ccc(Cn2c(=O)sc3ccccc3c2=O)cc1	-0.1%	-22.8%	-3.4%	-5.6%	-3.4%
Cc1ccc(OCC(=O)N(Cc2ccc(N(C)C)cc2)CC2CCCO2)cc1C (stereo unspecified)	nt	22.2%	-17.9%	nt	nt
CC(CC(=O)Nc1ncc([N+](=O)[O-])s1)c1ccccc1 (stereo unspecified)	-1.1%	1.4%	35.5µM*	?	?
COc1cccc(-c2coc3c(C)c4oc(=O)c(CCC(=O)O)c(C)c4cc23)c1	-0.6%	?	-13.5%	?	2.3%
CC(CC(c1ccccc1)c1ccccc1)NC(C)(C)C (stereo unspecified)	nt	9.4%	nt	nt	nt
COc1cc(/C=N/NC(=O)c2cccc(NC(=O)c3ccccc3)c2)ccc1O	0.4%	-1.6%	-0.5%	?	?
c1nc2nc(Nc3ccc(N4CCOCC4)cc3)nc(NC3CCCCC3)c2[nH]1	nt	nt	-10.5%	nt	nt
CC(O)c1cccc2cc(C(O)CNC(C)(C)C)oc12 (stereo unspecified)	nt	nt	-0.8%	nt	nt
COc1cc(C2/C(=C(/O)c3ccccc3)C(=O)C(=O)N2c2ccccn2)ccc1O (stereo unspecified)	-0.1%	8.91µM*	-8.5%	0.2%	21.4%
CC(C)(C)c1ccc(NC(=O)COc2ccc(-n3ccnc3)cc2)cc1	0.2%	-6.2%	28.2µM*	?	6.9%
Cc1cc(NS(=O)(=O)c2ccc(NC(=O)COc3c(C)cc(Br)cc3C)cc2)no1	0.4%	7.94µM*	?	?	-1.7%
Cc1ccc(O)c(N=Cc2cc(Cc3ccccc3)cc([N+](=O)[O-])c2O)c1	0.1%	11.2µM*	?	-3.8%	3.7%
O=C(Nc1nccs1)c1ccc(S(=O)(=O)NCC2CCCCC2)cc1	-0.9%	1.1%	14.1µM*	?	10.4%
O=C(O)c1ccc(/C=N/Nc2cccc(C(F)(F)F)c2)cc1	0.1%	14.1µM*	-12.5%	?	7.8%
Cc1ccc([N+](=O)[O-])cc1N=Nc1c(C)[nH]n(C(N)=S)c1=O	-1.1%	3.9%	0.6%	?	?
Cc1ccc(C(=O)CC2(O)C(=O)N(Cc3ccc4c(c3)OCO4)c3ccccc32)cc1 (stereo unspecified)	0.4%	-21.9%	14.1µM*	-1.3%	1.0%
COc1ccc(Cn2c(=O)c3[nH]cnc3n(-c3ccccc3C)c2=O)cc1	-0.7%	-12.0%	5.9%	15.8µM*	nt
Cc1onc(-c2ccccc2Cl)c1C(=O)NCc1ccco1	0.2%	10µM*	-17.5%	0.4%	18.2%
CCN(CC)C(=O)c1ccc(-c2nnc(Nc3cccc(O)c3)c3ccccc23)cc1	-0.1%	19.2%	-14.3%	-9.6%	?
O=C(NC1C(=O)NNC1c1ccccc1)c1ccccc1 (stereo unspecified)	0.2%	2.3%	-9.6%	-1.2%	2.7%
O=S(=O)(NCCc1csc2nc(-c3ccc(Cl)cc3)nn12)c1ccc(Oc2ccccc2)cc1	nt	-0.9%	-8.0%	4.1%	nt

Assay outcomes: PubChem BioAssay, National Center for Advancing Translational Sciences (NCATS)
